Measured values reported in PubChem BioAssay.
The source made the active and inactive calls. Unless noted, the rule behind the calls is not given here.

Tests used:
[1] = compound effects on lung adenocarcinoma cell viability – A549, calcein-AM fluorescence, 48 h, basal, profiling panel (AID 1162); conditions: higher = more signal; note: test concentration not given here
[2] = compound effects on differentiated 3T3-L1 adipocyte viability – cell-based, 3T3-L1 adipocytes, calcein-AM fluorescence, 48 h, basal, profiling panel (AID 1163); conditions: 3T3-L1 adipocytes viability, higher = more signal; note: test concentration not given here
[3] = compound effects on hepatocellular carcinoma cell viability – HepG2, calcein-AM fluorescence, 48 h, basal, profiling panel (AID 1164); conditions: higher = more signal; note: test concentration not given here
[4] = compound effects on multiple myeloma cell viability – MM1S, calcein-AM fluorescence, 48 h, basal, profiling panel (AID 1165); conditions: higher = more signal; note: test concentration not given here
[5] = calcein-AM signal in unstimulated myeloma cells – cell-based, calcein-AM fluorescence, 48 h, PK04 Diversity Set, profiling panel (AID 1166); conditions: RPMI8226 myeloma viability, higher = more signal;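 note: cells grown under basal conditions without added stimulus; test concentration not given here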
[6] = JC-1 mitochondrial signal, unstimulated HepG2 cells – cell-based, JC-1 fluorescence, 24 h, 100 nL compound, profiling panel (AID 1167); conditions: HepG2 mitochondrial potential, higher = more signal; note: test concentration not given here
[7] = JC-1 mitochondrial signal, unstimulated adipocytes – cell-based, JC-1 fluorescence, 3T3-L1 adipocytes, 24 h, 100 nL compound, profiling panel (AID 1168); conditions: JC-1 mitochondrial fluorescence, higher = more signal, called active from +8 up or from −8 down; note: test concentration not given here
[8] = JC-1 mitochondrial signal, unstimulated myeloma cells – cell-based, JC-1 fluorescence, RPMI8226, 24 h, 100 nL compound, profiling panel (AID 1169); conditions: JC-1 mitochondrial potential fluorescence, higher = more signal; note: test concentration not given here
[9] = JC-1 mitochondrial signal, unstimulated MM1S myeloma – cell-based, JC-1 fluorescence, 24 h, 100 nL compound, profiling panel (AID 1170); conditions: MM1S mitochondrial potential, higher = more signal; note: test concentration not given here
[10] = resazurin metabolic signal in A549 cells – cell-based, resazurin fluorescence, 24 h, PK04 Diversity Set, profiling panel (AID 1171); conditions: A549 viability, higher = more signal, called active from +8 up or from −8 down; note: test concentration not given here
[11] = resazurin metabolic signal in HepG2 cells – cell-based, resazurin fluorescence, 24 h, PK04 Diversity Set, profiling panel (AID 1172); conditions: HepG2 viability, higher = more signal; note: test concentration not given here
[12] = budding yeast growth changes without added modifier – OD600, strain BY4716, 24 h, basal condition, primary screen (AID 1173); conditions: S. cerevisiae BY4716 growth, OD600, 24 h; higher = more signal, called active from +8 up or from −8 down
[13] = viability profiling in MM1S myeloma cells – cell-based, resazurin fluorescence, basal, 24 h, PK04 Diversity Set, profiling panel (AID 1174); conditions: higher = more signal, called active from +8 up or from −8 down; note: test concentration not given here
[14] = target: Dihydroorotate dehydrogenase (quinone), mitochondrial (Plasmodium falciparum (isolate 3D7)) (UniProt Q08210); assay: inhibition of P. falciparum DHODH – biochemical, C-terminal His tag, absorbance 600 nm, primary screen (AID 1175); conditions: PfDHODH enzyme, DCIP absorbance 600 nm; higher = more signal, called active from +8 up or from −8 down;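 note: recombinant parasite enzyme with a five histidine tag at its C terminus; test concentration not given here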
[15] = inhibition of PAO1 biofilm formation – strain PAO1, LB-PBS medium, absorbance 600 nm, primary screen (AID 1176); note: test concentration not given here; conditions: P. aeruginosa PAO1 growth/biofilm, A600, 12 h; higher = more signal
[16] = growth modulation of vineyard yeast isolate – strain RM11-1a, OD600, basal, 24 h, primary screen (AID 1177);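 note: cultures grown under basal conditions with no added stressor; test concentration not given here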; conditions: S. cerevisiae RM11-1a growth, OD600, 24 h; higher = more signal, called active from +8 up or from −8 down
[17] = growth of efflux-deficient E. coli DRC39 – strain DRC39, OD650, 24 h, E. coli filamentation inducers, primary screen (AID 1178);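 note: growth measured as culture turbidity by optical density at 650 nm; test concentration not given here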; conditions: E. coli DRC39 acrAB, higher = more signal, called active from +8 up or from −8 down
[18] = growth of efflux-deficient E. coli DRC39 – strain DRC39, OD650, 48 h, E. coli filamentation inducers, primary screen (AID 1179);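 note: screen aims at cell division blockers that make cells filament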; conditions: E. coli DRC39 delta-acrAB growth, higher = more signal, called active from +8 up or from −8 down
[19] = viability profiling in RPMI8226 myeloma cells – cell-based, resazurin fluorescence, basal, 24 h, PK04 Diversity Set, profiling panel (AID 1180); conditions: higher = more signal;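 note: RPMI8826 multiple myeloma cell line at 5000 cells per well; test concentration not given here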
[20] = target: E3 ubiquitin-protein ligase XIAP (Homo sapiens) (UniProt P98170); assay: small molecules binding XIAP protein – biophysical, small-molecule microarray, fluorescence 635 nm, primary screen (AID 1181); conditions: higher = more signal;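 note: score merges 667 nm emission and signal to noise over triplicate slides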
Sequence of E3 ubiquitin-protein ligase XIAP (Homo sapiens) (P98170 whole entry, looked up): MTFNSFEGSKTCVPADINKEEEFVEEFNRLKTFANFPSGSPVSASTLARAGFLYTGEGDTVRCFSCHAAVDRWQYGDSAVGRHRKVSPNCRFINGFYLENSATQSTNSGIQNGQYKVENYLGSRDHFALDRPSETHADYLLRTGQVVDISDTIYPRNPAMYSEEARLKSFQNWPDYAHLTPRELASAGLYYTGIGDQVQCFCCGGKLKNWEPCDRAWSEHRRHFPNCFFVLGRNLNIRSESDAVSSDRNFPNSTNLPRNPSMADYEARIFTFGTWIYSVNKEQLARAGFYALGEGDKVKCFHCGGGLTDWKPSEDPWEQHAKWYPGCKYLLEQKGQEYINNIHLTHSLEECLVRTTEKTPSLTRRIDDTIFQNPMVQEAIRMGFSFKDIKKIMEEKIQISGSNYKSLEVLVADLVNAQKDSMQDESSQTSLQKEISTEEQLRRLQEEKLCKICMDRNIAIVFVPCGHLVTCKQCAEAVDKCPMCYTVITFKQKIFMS

Sequence of Dihydroorotate dehydrogenase (quinone), mitochondrial (Plasmodium falciparum (isolate 3D7)) (Q08210 whole entry, looked up): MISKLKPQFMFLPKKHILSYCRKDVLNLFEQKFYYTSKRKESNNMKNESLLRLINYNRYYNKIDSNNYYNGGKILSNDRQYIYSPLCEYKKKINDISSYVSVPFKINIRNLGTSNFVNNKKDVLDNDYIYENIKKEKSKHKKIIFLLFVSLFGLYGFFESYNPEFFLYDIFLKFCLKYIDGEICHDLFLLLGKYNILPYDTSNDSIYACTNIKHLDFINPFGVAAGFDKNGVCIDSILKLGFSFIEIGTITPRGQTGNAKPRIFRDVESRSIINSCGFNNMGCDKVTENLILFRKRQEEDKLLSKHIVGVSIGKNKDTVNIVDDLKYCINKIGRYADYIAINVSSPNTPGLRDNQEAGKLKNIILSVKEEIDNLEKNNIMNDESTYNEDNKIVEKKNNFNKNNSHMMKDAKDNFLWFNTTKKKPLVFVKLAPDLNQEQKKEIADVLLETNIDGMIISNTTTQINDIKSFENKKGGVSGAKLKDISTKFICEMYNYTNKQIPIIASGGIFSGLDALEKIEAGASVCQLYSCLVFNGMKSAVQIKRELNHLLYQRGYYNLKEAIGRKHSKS

SMILES	z-score [1]	z-score [2]	z-score [3]	z-score [4]	z-score [5]	z-score [6]	z-score [7]	z-score [8]	z-score [9]	z-score [10]	z-score [11]	z-score [12]	z-score [13]	composite z-score [14]	z-score [15]	z-score [16]	z-score [17]	z-score [18]	z-score [19]	composite z-score [20]
COCC(=C=CC[C@H](O)c1cccc(OCCO)c1)C[C@H](O)COCc1ccccc1	0.276	-0.48	0.0978	0.103	-0.557	-0.487	-0.3 (inactive)	0.191	-0.701	-0.359 (inactive)	-0.136	-1.76 (inactive)	-0.0529 (inactive)	-1.65 (inactive)	0.838 (inactive)	-0.496 (inactive)	-0.0164 (inactive)	0.0211 (inactive)	0.0473	0.0736
CCCC=C(CCC)[C@@H](NS(=O)(=O)c1cccc2cccnc12)c1ccc(-c2ccccc2)cc1	-0.97	-0.411	-0.615	-1.95	-4.54	-3.54	-0.0229 (inactive)	-0.361	-0.844	0.864 (inactive)	1.15	0.928 (inactive)	1.02 (inactive)	-0.0926 (inactive)	-0.787 (inactive)	0.52 (inactive)	-0.24 (inactive)	-0.342 (inactive)	1.27	0.072
CC(C)C[C@@H]1NC(=O)CNC(=O)[C@@]23C(=O)N[C@@H](Cc4ccccc4)C2[C@H](C)[C@@]2(C)O[C@H]2C3/C=C/C/C=C\CNC1=O (stereo not given in full)	-0.692	0.404	-0.262	0.0565	-0.939	-0.513	0.00154 (inactive)	-0.385	-0.181	0.547 (inactive)	0.544	0.205 (inactive)	0.339 (inactive)	0.084 (inactive)	1.31 (inactive)	0.0082 (inactive)	0.387 (inactive)	0.394 (inactive)	0.663	-0.164
C=CCC(OC(C)=O)[C@@H]1[C@@H](N(Cc2ccc(-c3ccccc3)cc2)C(=O)Cc2ccc(F)cc2)c2cc(OCCCO)ccc2N1C(=O)Cc1ccc2ccccc2c1 (stereo not given in full)	0.234	-0.246	0.646	-0.177	0.0473	2.19	-0.321 (inactive)	-0.909	0.89	1.05 (inactive)	0.487	-0.0838 (inactive)	0.821 (inactive)	0.252 (inactive)	0.113 (inactive)	-0.177 (inactive)	0.531 (inactive)	0.575 (inactive)	0.486	-0.455
COc1ccc([Si](C)(C)[C@@H]2[C@@H](CC(=O)N3Cc4ccccc4C[C@H]3CO)O[C@]3(C(=O)N(Cc4ccc(N5CCC5=O)cc4)c4ccccc43)[C@H]2C)cc1	-0.167	0.233	0.437	-0.0069	-1.76	1.13	1.37 (inactive)	-0.553	-0.502	-0.61 (inactive)	0.353	0.457 (inactive)	-0.736 (inactive)	-3 (inactive)	1.45 (inactive)	2.01 (inactive)	0.7 (inactive)	0.613 (inactive)	-0.536	0.177
CCOC(=O)C1=C[C@@H](C(C)(C)C)N(S(=O)(=O)c2ccc(C)cc2)[C@H]1c1ccc(C)cc1	-0.681	0.226	-1.73	-1.01	-1.1	6.67	-0.251 (inactive)	-0.901	0.933	0.51 (inactive)	-0.473	1.01 (inactive)	-0.328 (inactive)	-0.186 (inactive)	0.148 (inactive)	0.526 (inactive)	-0.617 (inactive)	-0.823 (inactive)	-2.18	-0.0017
CCN(CC)c1ccc(N2CC=CC34O[C@@H]5/C=C\CCC(C)OC(=O)C5[C@H]3C(=O)N(C(C)CO)[C@@H]4C2=O)cc1 (stereo not given in full)	-0.0588	-1.03	1.48	0.86	0.388	1.16	0.0645 (inactive)	-0.616	-0.585	-0.0052 (inactive)	0.958	-0.893 (inactive)	0.259 (inactive)	0.881 (inactive)	-1.28 (inactive)	0.507 (inactive)	0.966 (inactive)	1.39 (inactive)	0.0809	0.0727
C=C(COC)C(=O)CC[C@H](OC(C)=O)c1ccc(OCCO)cc1	-0.522	1.72	-0.974	-2.6	-0.887	0.692	-0.213 (inactive)	-0.0964	1.3	0.0933 (inactive)	-0.429	-0.408 (inactive)	-0.267 (inactive)	-0.998 (inactive)	-0.116 (inactive)	-0.83 (inactive)	-0.238 (inactive)	0.53 (inactive)	-0.873	-0.326
COc1ccc([Si](C)(C)[C@H]2[C@H](CCO)O[C@@]3(C(=O)N(Cc4ccc(N5C(=O)c6ccccc6Oc6ccccc65)cc4)c4ccccc43)[C@@H]2C)cc1	-0.573	0.56	-2.71	-2.79	-4.04	0.0142	0.821 (inactive)	-1.01	-2.04	-2.45 (inactive)	-1.49	0.884 (inactive)	-3.52 (inactive)	0.198 (inactive)	2.72 (inactive)	4.11 (inactive)	1.78 (inactive)	0.987 (inactive)	-3.67	-0.115
COc1cc(CO)cc(I)c1O[C@H]1C=C(C(=O)NCCO)C[C@@H](NCC2CCCCC2)[C@@H]1O	1.31	0.13	0.407	-0.235	0.893	1.25	-0.328 (inactive)	-0.561	-1.5	0.258 (inactive)	0.361	-0.964 (inactive)	-0.221 (inactive)	-0.257 (inactive)	-0.107 (inactive)	-0.489 (inactive)	1.45 (inactive)	0.866 (inactive)	0.428	0.0831
CCCNC(=O)[C@@]1(Sc2ccc(C)cc2)CC(=O)N(C2CCCCC2)[C@@H]1c1ccc(CO)cc1I	0.14	0.53	0.265	-2.15	-2.58	-0.478	-0.764 (inactive)	-0.503	-1.04	0.696 (inactive)	-0.0096	-1.07 (inactive)	0.0674 (inactive)	-0.198 (inactive)	0.627 (inactive)	-1.15 (inactive)	0.29 (inactive)	0.0883 (inactive)	-1.1	-0.321
CCOC(=O)C[C@H]1[C@H](OC(=O)c2ccc(-c3ccccc3)cc2)[C@@H](NC(=O)CC(C)C)c2cc(OCCCO)ccc2N1C(=O)c1ccccc1	-0.426	-0.257	-0.0915	-1.17	-0.672	1.32	-0.679 (inactive)	0.983	0.33	-0.719 (inactive)	-0.6	1.28 (inactive)	-0.281 (inactive)	0.88 (inactive)	0.951 (inactive)	0.964 (inactive)	-0.635 (inactive)	-0.776 (inactive)	-0.157	-0.0559
COCCOC(=O)N1C(=O)[C@@]2(c3cc(C#CCNC(N)=O)ccc31)[C@H](c1ccc(O)cc1)N1[C@H](c3ccccc3)[C@H](c3ccccc3)OC(=O)[C@H]1[C@@H]2C(=O)N1CCN(c2ncccn2)CC1	-0.652	-0.901	0.527	-0.0396	-1.05	-2.34	0.703 (inactive)	-0.322	-1.14	-0.163 (inactive)	0.392	2.72 (inactive)	-0.441 (inactive)	-0.265 (inactive)	2.81 (inactive)	3.03 (inactive)	-0.123 (inactive)	0.0896 (inactive)	-0.0784	-0.205
CC(C)(C)OC(=O)CC[C@]1(C(=O)N2CCCCC2)COC(c2ccc(OCCCO)cc2)=N1	-0.34	0.162	-0.614	-0.0601	-0.225	-0.696	-0.378 (inactive)	-0.492	-0.978	2.58 (inactive)	2.29	-1.31 (inactive)	0.619 (inactive)	-0.509 (inactive)	-1.17 (inactive)	-0.398 (inactive)	0.134 (inactive)	0.139 (inactive)	1.41	0.162
CS(=O)(=O)CCOC(=O)C1=CC(CCCO)=CC(C2CC2)N(Cc2cccc(OC(F)(F)F)c2)C=C1C(=O)OCCS(C)(=O)=O (stereo not given)	0.78	0.751	0.572	-2.98	-1.18	1.92	-0.374 (inactive)	-0.34	-0.0798	0.538 (inactive)	0.0407	-2.55 (inactive)	0.0932 (inactive)	-0.0527 (inactive)	0.342 (inactive)	0.416 (inactive)	0.9 (inactive)	0.241 (inactive)	0.329	0.0363
COC(=O)[C@@]1(Cc2ccc(OC)cc2)[C@H]2c3cc(C(=O)N4CCCC4)n(Cc4ccc(OC(F)(F)F)cc4)c3C[C@H]2CN1C(=O)c1ccccc1	-0.77	-0.25	-0.871	-0.889	-2.45	0.225	-0.621 (inactive)	-0.638	-1.58	-0.995 (inactive)	-0.0938	1.82 (inactive)	-1.43 (inactive)	-0.731 (inactive)	0.343 (inactive)	0.755 (inactive)	-0.0079 (inactive)	0.513 (inactive)	-2.54	0.0479
